Results filed as inconclusive are left out. A number with no mark means an inactive call. Active and inactive are the calls of the source. Calls come from the whole dose curve; as a rule, active = well fitted activation curve with a large enough effect in the signal ratio in the repeat runs (not every such curve was filed as active); inconclusive = weak or mixed curves, or effect the other way; inactive = no such curve, though single readings can be large or run the other way; the % refers to the signal ratio.
Assay: qHTS assay for small molecule agonists of the antioxidant response element (ARE) signaling pathway (AID 743202)
Details: HepG2 ARE-bla reporter, beta-lactamase FRET, 16 h; series mostly up to 73.3 µM; activation: at the top concentration
Source text: U.S. Tox21 Program National Center for Advancing Translational Sciences [NCATS] NIH Chemical Genomics Center [NCGC] U.S. Environmental Protection Agency [EPA] National Institutes of Environmental Health Sciences [NIEHS] National Toxicology Program [NTP] U.S. Food and Drug Administration [FDA] Tox21 Assay Overview: Oxidative stress has been implicated in the pathogenesis of a variety of diseases ranging from cancer to neurodegeneration. The antioxidant response element (ARE) signaling pathway plays an important role in the amelioration of oxidative stress. The CellSensor ARE-bla HepG2 cell line (Invitrogen) can be used for analyzing the Nrf2/antioxidant response signaling pathway. Nrf2 (NF-E2-related factor 2) and Nrf1 are transcription factors that bind to AREs and activate these genes. The CellSensor ARE-bla Hep G2 cell line contains a beta-lactamase reporter gene under control of the Antioxidant Response Element (ARE) stably integrated into HepG2 cells. The activation of the report gene under culture conditions can be detected by fluorescence intensity. This cell line has been used to screen the Tox21 10K compound library to identify agonists that induce oxidative stress.
Tox21 Assay Protocol Summary: The ARE-bla cells were dispensed at 2,000 cells/5 ul/well in 1536-well black wall/clear bottom plates using a Multidrop dispenser. After the assay plates were incubated at a 37 C/5% CO2 incubator for 5 hours, 23 nL of compounds dissolved in DMSO, positive controls or DMSO only was transferred to the assay plate by a pin tool. The plates were incubated at 37 C for 16 hours. After 1 uL of LiveBLAzer B/G FRET substrate was added using a Flying Reagent Dispenser, the plates were incubated at room temperature for 2 hours, and fluorescence intensity was measured by an Envision plate reader.
% is set by controls: 0 for no effect and ±100 for the full control effect; potency is the fitted concentration of half-maximal effect.

Row | Structure (SMILES) | activation | Potency
1 | O=C(OCC(COC(=O)c1cccnc1)(COC(=O)c1cccnc1)COC(=O)c1cccnc1)c1cccnc1 | -7.35% | –
2 | COc1ccc(C2CNC(=O)C2)cc1OC1CCCC1 (stereo not given) | -2.27% | –
3 | O=C1O[C@@H]2[C@@H](O)[C@H](O)O[C@@H]2[C@H]1O | -18.1% | –
4 | Oc1ccccc1-c1nnco1 | -10.2% | –
5 | C[C@@H](O)[C@H]1C(=O)N2C(C(=O)O)=C(SCCN=CN)C[C@H]12 | -4.53% | –
6 | CCCCCCOC(=O)CC | -7% | –
7 | CCCCNC1CC(C)(C)NC(C)(C)C1 | -9.1% | –
8 | CC(=O)c1sc(C)nc1C | -7% | –
9 | O=C(NCCc1c[nH]c2ccccc12)c1cccnc1 | 16.9% | –
10 | CC1(C)S[C@@H]2[C@H](N=CN3CCCCCC3)C(=O)N2[C@H]1C(=O)O | -0.991% | –
11 | C=C1CC/C=C(\C)CC[C@@H]2[C@@H]1CC2(C)C | -4.53% | –
12 | CNS(=O)(=O)CCc1ccc2[nH]cc(C3CCN(C)CC3)c2c1 | -6.18% | –
13 | COc1cc(C(=S)N2CCOCC2)cc(OC)c1OC | -0.428% | –
14 | ClCCCl | -11.8% | –
15 | O=C(O)Cc1ccc(Cl)cc1Cl | 0.809% | –
16 | CCOC(=O)c1ncn2c1CN(C)C(=O)c1cc(F)ccc1-2 | 0.681% | –
17 | O=C(NCCN1CCOCC1)c1ccc(Cl)cc1 | -8.29% | –
18 | Cc1cc2cc3c(C)cc(=O)oc3c(C)c2o1 | -1.2% | –
19 | CCOC(=O)[C@H](CCc1ccccc1)N[C@@H](C)C(=O)N1C(=O)N(C)C[C@H]1C(=O)O | -10% | –
20 | O=C(Nc1ccc(Cl)c(Cl)c1)C1CC1 | – | 15 µM (active)

Row | Structure (SMILES) | activation | Potency
21 | CCCOC(OCCC)OCCC | 8.37% | –
22 | CN(CCOc1ccc(NS(C)(=O)=O)cc1)CCc1ccc(NS(C)(=O)=O)cc1 | 9.55% | –
23 | C=C(C)C(=O)OCCN(CC)CC | 6.39% | –
24 | CN1CCN(CC(=O)N2c3ccccc3C(=O)Nc3cccnc32)CC1 | 3.2% [at 8.36 µM] | –
25 | C=C(C)C(=O)OCC(C)(C)COC(=O)C(=C)C | 3.63% | –
26 | C[Si](C)=O | -4.69% [at 8.36 µM] | –
27 | O=P(O)(O)OP(=O)(O)O | -20.9% | –
28 | C[C@H](CCC(=O)O)[C@H]1CC[C@H]2[C@@H]3C(=O)C[C@@H]4CC(=O)CC[C@]4(C)[C@H]3CC(=O)[C@]12C | -0.366% | –
29 | CCCCCCCCOS(=O)(=O)O | -5.95% | –
30 | CC(C(=O)O)c1ccc2c(c1)CC(=O)c1ccccc1S2 (stereo not given) | 3.84% | –
31 | CCCCCCN | -12% | –
32 | Cc1cc(Cl)c(C)cc1Cl | -1.95% | –
33 | CC(C)CC(C)CC(C)CC(C)COC(=O)c1ccccc1C(=O)OCC(C)CC(C)CC(C)CC(C)C (stereo not given) | -3.88% | –
34 | On1nnc2ccccc21 | -7.35% | –
35 | Cc1c(I)c(=O)n(-c2ccccc2)n1C | -1.71% | –
36 | Cc1ccsc1/C=C/C1=NCCCN1C | 14.9% | –
37 | O=S(=O)(O)c1cc(O)c2ccc(Nc3ccccc3)cc2c1 | -2.46% | –
38 | O=C(O)CCSSCCC(=O)O | -2.53% [at 94.8 µM] | –
39 | CC(=O)NCc1c(I)c(NC(C)=O)c(I)c(C(=O)O)c1I | -1.6% | –
40 | c1ccc2c(c1)ccc1c3ccccc3ccc21 | – | 24.8 µM (active)

— PubChem BioAssay (Tox21)
